From PubChem BioAssay (NCI)
The panel holds about 79,000 compounds, 15% with a hit somewhere; the sample as a whole holds those more often. A number with no mark means an inactive call. Activity calls are given as the source filed them. No stated cut-off is given here; in the data, active means growth inhibition above about 70%; inactive means the rest.

Experiment: NCI Yeast Anticancer Drug Screen. Data for the mlh1 rad18 strain (AID 175)
Conditions: S. cerevisiae mlh1 rad18 strain growth inhibition; at 5.0 µM (retest, dose inferred, filed as 0.5); stronger effect = higher value
Summary of the method: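 Growth inhibition of the yeast strain was measured after compound exposure and expressed relative to vehicle-treated controls. The strain carries defined defects in DNA damage repair.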

Row | SMILES | growth inhibition
1 | C1=NC2c3ccccc3Cc3cccc1c32 (centres undefined) | -13%
2 | COc1ccc2c(c1)CN([C@@H](C)[C@H]1CC[C@H]3[C@@H]4CC[C@H]5C[C@@H](O)CC[C@]5(C)[C@H]4CC[C@]13C)CO2 | 97% (active)
3 | Cc1c(N)nc(C(CC(N)=O)NCC(N)C(N)=O)nc1C(=O)NC(C(=O)NC(C)C(O)C(C)C(=O)NC(C(=O)NCCc1nc(-c2nc(C(=O)NCCCNCCCc3ccccn3)cs2)cs1)C(C)O)C(OC1OC(CO)C(O)C(O)C1OC1OC(CO)C(O)C(OC(N)=O)C1O)c1cnc[nH]1 (centres undefined) | 98% (active)
4 | COc1cc2c(cc1O)-c1c(cnn1-c1ccccc1)CCC2 | -8%
5 | CN(C)CC(CN(C)C)C(=O)c1ccc(Oc2ccc(Cl)cc2)cc1 | 92% (active)
6 | N#CCCN(CCC#N)Cc1c(O)c(O)c(CN(CCC#N)CCC#N)c2ccccc12 | -4%
7 | Cc1cc2c(c([N+](=O)[O-])c1C)C(=O)C(Br)=C(N)C2=O | 93% (active)
8 | O=C(O)CSC(=S)N1CCCC1 | -4%
9 | CNC1=C2NC(=O)/C(C)=C\C=C\C(C)C(O)C(C)C(O)C(C)C(OC(C)=O)C(C)C(OC)/C=C/OC3(C)Oc4c(C)c(O)c(c(c4C3=O)C1=O)C2=O (centres undefined) | -4%
10 | O=c1c(Cl)nsnc1Cl | 99% (active)
11 | CC(NC(=O)OCc1ccccc1)C(=O)NNc1ccccc1Cl (centres undefined) | 96% (active)
12 | O=C(OCc1ccccc1CN1CCOCC1)c1cccc(Br)c1 | 21%
13 | OC(COc1ccc(Cl)cc1)COc1ccc(Cl)cc1 | 0%
14 | Cc1c(-c2ccc(C(=N)N)cc2)oc(-c2ccc(C(=N)N)cc2)c1C | 90% (active)
15 | COC(=O)[C@@]12OC[C@]34[C@H]([C@@H](O)[C@@H]1O)[C@@]1(C)CC(=O)C(O)=C(C)[C@@H]1C[C@H]3OC(=O)[C@H](OC(=O)C(Cc1ccccc1)NC(=O)OC(C)(C)C)[C@@H]24 (some centres undefined) | 3%
16 | CCCCCCCCCCCCCCCC(=O)NCC[N+](C)(CC)CC | -8%
17 | Oc1ccc(CCCCCc2ccc(O)cc2)cc1 | 7%
18 | NN(Cc1ccccc1)c1ccccc1 | 27%
19 | CCOC(=O)c1[nH]cc(C)c1-c1ccc2c(-c3ccccc3)nc3ccccc3n12 | 12%
20 | COC(=O)c1cn(NS(=O)(=O)c2ccc(OC)cc2)cc1C(=O)OC | -5%

Row | SMILES | growth inhibition
21 | CN(C)c1cc2c(cc1[N+](=O)[O-])-c1ccccc1C2O (centres undefined) | 5%
22 | CN(C)CCOc1cc2c(c3ccccc13)-c1ccccc1C2O (centres undefined) | 7%
23 | BrC(Br)([P+](c1ccccc1)(c1ccccc1)c1ccccc1)[P+](c1ccccc1)(c1ccccc1)c1ccccc1 | 15%
24 | CCOCCNc1ncnc2c1cnn2C | 3%
25 | C[C@H](CCC1=NCCN1)[C@H]1CC[C@H]2[C@@H]3CC[C@@H]4C[C@H](O)CC[C@]4(C)[C@H]3C[C@H](O)[C@]12C | 32%
26 | CCOC(=O)C1=C(c2ccccc2)N(C)c2ccccc2S1 | 1%
27 | C(=P(c1ccccc1)(c1ccccc1)c1ccccc1)[P+](c1ccccc1)(c1ccccc1)c1ccccc1.[Br][Cu][Br] | 99% (active)
28 | COc1ccc(N(C)Sc2ccccc2)cc1 | -10%
29 | COc1ccc(Cc2c(-c3ccc(C)cc3)n[nH]c(=O)c2C2C(=O)N(c3ccccc3)N=C2c2ccccc2)cc1 (centres undefined) | 47%
30 | N#CSC#CCCC#CSC#N | 47%
31 | c1ccc2c(c1)OCC(CNCCNCC1COc3ccccc3O1)O2 (centres undefined) | 75% (active)
32 | CC(C)(C)OC(=O)N[C@H]1CC2(C=C(Cl)C(=O)C(Cl)=C2)OC1=O | 43%
33 | c1ccc([P+](c2ccccc2)(c2ccccc2)C2CCCC2)cc1 | 11%
34 | COc1ccc2nc(-c3ccc(Cl)cc3)[nH]c2c1 | -4%
35 | CC[C@H](CC[C@@H](C)C1CC[C@H]2[C@@H]3CCC4=CC(=O)CC[C@]4(C)[C@H]3CC[C@]12C)C(C)C (some centres undefined) | 20%
36 | CCOC(=O)N/N=C/c1ccc(N(C)CCC#N)cc1 | 14%
37 | CC(Br)C(=O)c1ccc2cc(Cl)c3ccccc3c2c1 (centres undefined) | 7%
38 | Cc1ccc(-n2cc(-c3ccc(Cl)cc3)c3c(NN)ncnc32)cc1 | -14%
39 | O=C1c2ccccc2C(=O)c2c1ccc(C(=O)O)c2-c1ccc2ccccc2c1 | 8%
